Source: publication PMC7862700, “An all-to-all approach to the identification of sequence-specific readers for epigenetic DNA modifications on cytosine”

The sequences below were run against ETV1 (Homo sapiens, UniProt P50549 1-477) (assay: DAPPL (digital affinity profiling via proximity ligation, sequencing); 10 mM Tris-HCl pH 7.5, 50 mM NaCl, 1 mM DTT, 4% glycerol, room temperature, 30 min; GST-TFs on glutathione beads, 16-mer random dsDNA library, 0.1% formaldehyde crosslink after washing; high values mean tight binding). Settings: protein: recombinant; tags: N-terminal GST; dsDNA, one strand shown.
How it was run: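 Sequencing on an Illumina NextSeq500 followed washing, crosslinking with 0.1% formaldehyde, proximity ligation (BsaI/T4 ligase, 1 h, 37 °C) and PCR amplification of pools that had been incubated for 30 min at room temperature with 200 nmole of a random double-stranded 16-mer DNA library in Tris/NaCl/DTT/glycerol buffer. Each pool held DNA-barcoded human transcription factors, expressed in yeast as GST fusions and captured on glutathione beads, plus a tag-only sample. Binding signal is a hexamer's read frequency for a factor divided by its frequency in the tag-only sample.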

Sequence of ETV1 (P50549 whole entry, the tested form may be a part): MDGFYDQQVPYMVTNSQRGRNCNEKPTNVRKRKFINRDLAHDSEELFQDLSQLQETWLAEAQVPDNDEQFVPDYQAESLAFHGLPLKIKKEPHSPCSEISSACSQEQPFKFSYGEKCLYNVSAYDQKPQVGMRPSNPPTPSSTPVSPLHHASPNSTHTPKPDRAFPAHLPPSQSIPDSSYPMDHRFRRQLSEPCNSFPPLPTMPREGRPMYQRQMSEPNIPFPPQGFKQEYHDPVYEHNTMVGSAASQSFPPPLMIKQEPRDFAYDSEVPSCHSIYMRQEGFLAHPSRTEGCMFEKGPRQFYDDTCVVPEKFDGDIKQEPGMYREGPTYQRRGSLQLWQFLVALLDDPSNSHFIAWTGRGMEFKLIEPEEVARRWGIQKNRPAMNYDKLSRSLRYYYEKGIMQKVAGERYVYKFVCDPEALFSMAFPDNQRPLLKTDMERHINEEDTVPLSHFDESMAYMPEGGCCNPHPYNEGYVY

Question: Which binding signal does the source give for AATGAA here?
Answer: Its binding signal is 1.17 fold enrichment (6-mer frequency, TF over GST control).

Question: With CTCGTA as the sequence, how does the binding signal read?
Answer: Its binding signal is 1.35 fold enrichment (6-mer frequency, TF over GST control).

Question: For CCGACT, which binding signal is on record?
Answer: Its binding signal is 1.6 fold enrichment (6-mer frequency, TF over GST control).

Question: With TTGCTG as the sequence, how does the binding signal read?
Answer: Its binding signal is 1.39 fold enrichment (6-mer frequency, TF over GST control).

Question: For CACCTT, which binding signal is on record?
Answer: The binding signal was 1.35 fold enrichment (6-mer frequency, TF over GST control).

Question: Which binding signal does the source give for TCGAAT here?
Answer: The binding signal was 1 fold enrichment (6-mer frequency, TF over GST control).

Question: ATAGTT was tested. Which binding signal did it give?
Answer: Its binding signal is 1.11 fold enrichment (6-mer frequency, TF over GST control).

Question: Which binding signal does the source give for ATCCCG here?
Answer: Its binding signal is 1.44 fold enrichment (6-mer frequency, TF over GST control).

Question: With CTTTAC as the sequence, how does the binding signal read?
Answer: The binding signal was 1.3 fold enrichment (6-mer frequency, TF over GST control).

Question: Which binding signal does the source give for TAATCC here?
Answer: Its binding signal is 1.26 fold enrichment (6-mer frequency, TF over GST control).

Question: Which binding signal does the source give for CGGCTT here?
Answer: Its binding signal is 1.2 fold enrichment (6-mer frequency, TF over GST control).

Question: With AATCAT as the sequence, how does the binding signal read?
Answer: The binding signal was 1.15 fold enrichment (6-mer frequency, TF over GST control).

Question: For TTAAAT, which binding signal is on record?
Answer: The binding signal was 1.16 fold enrichment (6-mer frequency, TF over GST control).

Question: For TTACTG, which binding signal is on record?
Answer: Its binding signal is 1.01 fold enrichment (6-mer frequency, TF over GST control).

Question: With GGATTT as the sequence, how does the binding signal read?
Answer: The binding signal was 1.22 fold enrichment (6-mer frequency, TF over GST control).

Question: With CTACAA as the sequence, how does the binding signal read?
Answer: The binding signal was 1.13 fold enrichment (6-mer frequency, TF over GST control).

Question: How did the binding signal turn out when ATCTAC was run?
Answer: The binding signal was 1.26 fold enrichment (6-mer frequency, TF over GST control).

Question: How did the binding signal turn out when ATCCAA was run?
Answer: The binding signal was 1.18 fold enrichment (6-mer frequency, TF over GST control).

Question: How did the binding signal turn out when GACCTA was run?
Answer: Its binding signal is 1.16 fold enrichment (6-mer frequency, TF over GST control).

Question: For ATTACG, which binding signal is on record?
Answer: The binding signal was 1.26 fold enrichment (6-mer frequency, TF over GST control).

Question: How did the binding signal turn out when AATTCT was run?
Answer: The binding signal was 1.32 fold enrichment (6-mer frequency, TF over GST control).

Question: TTCATC was tested. Which binding signal did it give?
Answer: Its binding signal is 1.25 fold enrichment (6-mer frequency, TF over GST control).

Question: How did the binding signal turn out when AGCTCA was run?
Answer: Its binding signal is 1.24 fold enrichment (6-mer frequency, TF over GST control).

Question: TAATCG was tested. Which binding signal did it give?
Answer: Its binding signal is 1.01 fold enrichment (6-mer frequency, TF over GST control).

Question: With ATTGCT as the sequence, how does the binding signal read?
Answer: Its binding signal is 1.27 fold enrichment (6-mer frequency, TF over GST control).

Question: Which binding signal does the source give for CTCCCT here?
Answer: The binding signal was 1.44 fold enrichment (6-mer frequency, TF over GST control).

Question: With CGACCT as the sequence, how does the binding signal read?
Answer: The binding signal was 1.55 fold enrichment (6-mer frequency, TF over GST control).

Question: How did the binding signal turn out when CTCATC was run?
Answer: Its binding signal is 1.4 fold enrichment (6-mer frequency, TF over GST control).

Question: With TGACAA as the sequence, how does the binding signal read?
Answer: Its binding signal is 1.25 fold enrichment (6-mer frequency, TF over GST control).

Question: Which binding signal does the source give for CCTGAA here?
Answer: The binding signal was 1.38 fold enrichment (6-mer frequency, TF over GST control).

Question: How did the binding signal turn out when TTTACG was run?
Answer: Its binding signal is 1.32 fold enrichment (6-mer frequency, TF over GST control).

Question: How did the binding signal turn out when ATTAGC was run?
Answer: The binding signal was 1.16 fold enrichment (6-mer frequency, TF over GST control).

Question: How did the binding signal turn out when CGAGCA was run?
Answer: Its binding signal is 1.11 fold enrichment (6-mer frequency, TF over GST control).

Question: Which binding signal does the source give for CCTATT here?
Answer: Its binding signal is 1.55 fold enrichment (6-mer frequency, TF over GST control).

Question: For ATTCCC, which binding signal is on record?
Answer: Its binding signal is 1.4 fold enrichment (6-mer frequency, TF over GST control).

Question: How did the binding signal turn out when GCTGCT was run?
Answer: The binding signal was 1.42 fold enrichment (6-mer frequency, TF over GST control).

Question: Which binding signal does the source give for TTGTAG here?
Answer: Its binding signal is 1.25 fold enrichment (6-mer frequency, TF over GST control).

Question: How did the binding signal turn out when CTTTCA was run?
Answer: The binding signal was 1.45 fold enrichment (6-mer frequency, TF over GST control).

Question: Which binding signal does the source give for AAATTA here?
Answer: Its binding signal is 1.2 fold enrichment (6-mer frequency, TF over GST control).

Question: Which binding signal does the source give for TATGCC here?
Answer: Its binding signal is 1.28 fold enrichment (6-mer frequency, TF over GST control).
